# Source: PubChem BioAssay (NCATS)
# “And” between values parts separate entries of the source, which are not always exact repeats. Equal values may be shown once. Unmarked numbers belong to inactive results. Results filed as inconclusive are left out. Where a call stands in place of a potency, no number is given. The source made the active and inactive calls. Unless noted, calls follow the shape of the dose curve; as a rule, active = well fitted curve in the direction sought with a large enough effect; inconclusive = small, poorly fitted or top-dose-only effect, or another doubt; inactive = no such curve, though single readings can be large; an effect the other way counts as inactive or inconclusive.
# Legend:
# [1] = target: T1, Hexokinase-4 (Homo sapiens) + Glucokinase regulatory protein (Homo sapiens) (UniProt P35557+Q14397); test: qHTS assay for inhibitors of recombinant human GCK-GKRP interaction: Diaphorase-coupled assay (AID 743205)
# T1 sequence (P35557 whole entry, looked up): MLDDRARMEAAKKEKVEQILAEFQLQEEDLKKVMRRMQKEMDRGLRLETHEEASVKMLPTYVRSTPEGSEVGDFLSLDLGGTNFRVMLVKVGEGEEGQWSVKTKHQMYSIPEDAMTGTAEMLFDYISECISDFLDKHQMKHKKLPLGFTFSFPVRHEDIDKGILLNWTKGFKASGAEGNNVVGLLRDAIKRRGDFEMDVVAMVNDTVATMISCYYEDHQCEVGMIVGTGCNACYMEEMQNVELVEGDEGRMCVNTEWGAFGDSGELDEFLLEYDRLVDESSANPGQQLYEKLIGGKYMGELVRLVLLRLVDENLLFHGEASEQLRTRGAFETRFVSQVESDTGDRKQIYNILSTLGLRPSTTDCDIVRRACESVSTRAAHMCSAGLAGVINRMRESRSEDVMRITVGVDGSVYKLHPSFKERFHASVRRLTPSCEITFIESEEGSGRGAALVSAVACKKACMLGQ
# T1 sequence (Q14397 whole entry, looked up): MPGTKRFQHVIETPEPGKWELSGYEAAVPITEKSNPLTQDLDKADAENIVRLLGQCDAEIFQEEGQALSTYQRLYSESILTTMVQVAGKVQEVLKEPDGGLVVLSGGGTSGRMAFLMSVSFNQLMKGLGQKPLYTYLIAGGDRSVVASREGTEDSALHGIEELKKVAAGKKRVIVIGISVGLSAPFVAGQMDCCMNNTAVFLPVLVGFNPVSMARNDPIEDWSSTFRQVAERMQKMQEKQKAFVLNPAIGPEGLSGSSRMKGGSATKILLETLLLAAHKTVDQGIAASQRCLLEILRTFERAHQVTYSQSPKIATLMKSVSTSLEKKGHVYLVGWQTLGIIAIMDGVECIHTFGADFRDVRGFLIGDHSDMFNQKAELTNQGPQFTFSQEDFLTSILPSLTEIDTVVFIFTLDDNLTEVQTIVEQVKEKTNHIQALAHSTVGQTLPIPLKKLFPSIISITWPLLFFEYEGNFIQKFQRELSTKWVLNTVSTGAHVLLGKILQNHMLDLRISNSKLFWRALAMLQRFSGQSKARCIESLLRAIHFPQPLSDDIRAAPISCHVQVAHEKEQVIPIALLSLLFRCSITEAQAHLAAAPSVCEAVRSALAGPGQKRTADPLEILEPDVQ
# How it was run: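 Signal derives from resorufin generated by diaphorase, linked to GCK turnover of glucose (5 mM) and ATP (0.4 mM). Enzyme complex was added after a 20-minute compound preincubation and monitored for 30 minutes.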
# [2] = target: T1, Hexokinase-4 (Homo sapiens) + Glucokinase regulatory protein (Homo sapiens); test: qHTS assay for inhibitors of recombinant human GCK-GKRP interaction: ADP-Glo assay (AID 743206)
# How it was run: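 GST-GCK and FLAG-GKRP (15 nM each in the dispensed mix, with 2 uM S6P) react with 0.4 mM ATP and 5 mM glucose (final) in Hepes pH 7.6 for 60 min at room temperature. ADP is measured by ADP-Glo luminescence.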
# [3] = target: T1, Hexokinase-4 (Homo sapiens) + Glucokinase regulatory protein (Homo sapiens); test: qHTS assay for inhibitors of recombinant human GCK-GKRP interaction: HTRF assay (AID 743207)
# How it was run: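 Titration screening format: recombinant GST-GCK and FLAG-GKRP at 5 nM, S6P at 2 uM, labelled anti-tag antibodies, 60 min at RT, dual-wavelength HTRF readout.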
# [4] = qHTS Assay for Identifying Gametocytocidal Compounds (AID 743244);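 also: actives lower the fluorescent signal which means gametocytes are killed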; conditions: P. falciparum 3D7 stage III-V gametocytes, alamarBlue, 72 h; max response: stronger effect = lower value
# How it was run: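 Using 20,000 stage III–V 3D7 gametocytes per well, compounds were incubated 72 h under 37 °C/5% CO2. Viability was then assessed by 24 h alamarBlue reduction, measured fluorometrically at 525/598 nm.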
# [5] = target: Atrial natriuretic peptide receptor 1 (Homo sapiens) (UniProt P16066); test: Natriuretic polypeptide receptor (hNpr1) antagonism - Pilot screen (AID 1347049; calls by dose curve;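 also: agonist-evoked cGMP luminescence read 20 min after hNppA addition; series mostly up to about 58 µM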)
# Atrial natriuretic peptide receptor 1 (Homo sapiens), sequence (P16066 whole entry, looked up): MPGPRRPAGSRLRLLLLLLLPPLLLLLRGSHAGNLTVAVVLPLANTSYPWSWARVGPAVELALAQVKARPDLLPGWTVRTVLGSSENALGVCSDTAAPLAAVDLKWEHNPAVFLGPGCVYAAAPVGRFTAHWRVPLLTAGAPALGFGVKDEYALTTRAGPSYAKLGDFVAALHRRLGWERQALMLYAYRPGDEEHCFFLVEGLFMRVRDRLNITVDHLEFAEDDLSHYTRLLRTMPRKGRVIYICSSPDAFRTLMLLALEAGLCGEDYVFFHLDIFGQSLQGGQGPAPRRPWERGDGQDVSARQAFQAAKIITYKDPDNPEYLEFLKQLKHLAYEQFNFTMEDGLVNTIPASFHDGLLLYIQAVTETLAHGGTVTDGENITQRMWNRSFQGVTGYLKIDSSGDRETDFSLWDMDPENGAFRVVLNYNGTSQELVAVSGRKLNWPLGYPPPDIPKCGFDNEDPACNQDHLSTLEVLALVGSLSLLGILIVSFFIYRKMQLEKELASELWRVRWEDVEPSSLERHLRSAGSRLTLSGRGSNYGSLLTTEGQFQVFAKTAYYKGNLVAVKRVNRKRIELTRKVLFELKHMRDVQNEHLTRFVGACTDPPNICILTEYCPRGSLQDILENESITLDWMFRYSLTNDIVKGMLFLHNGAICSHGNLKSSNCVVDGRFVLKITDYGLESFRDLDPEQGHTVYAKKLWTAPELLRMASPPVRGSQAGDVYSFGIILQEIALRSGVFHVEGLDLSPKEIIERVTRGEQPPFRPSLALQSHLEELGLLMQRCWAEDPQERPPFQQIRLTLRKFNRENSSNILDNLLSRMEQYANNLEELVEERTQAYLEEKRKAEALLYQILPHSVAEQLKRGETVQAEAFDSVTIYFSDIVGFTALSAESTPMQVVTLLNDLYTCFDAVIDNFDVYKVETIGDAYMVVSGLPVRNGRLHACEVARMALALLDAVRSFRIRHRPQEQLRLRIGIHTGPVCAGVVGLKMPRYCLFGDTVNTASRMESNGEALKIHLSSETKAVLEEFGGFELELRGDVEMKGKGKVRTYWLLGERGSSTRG
# How it was run: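 HEK293 cells co-expressing hNpr1 and the GloSensor pGS-40F cGMP luciferase sensor were preloaded with 2% GloSensor reagent for 2 h. Compounds were added for 30 min at room temperature, then cells were stimulated with 0.1 nM hNppA for 20 min before luminescence readout.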
# [6] = target: Atrial natriuretic peptide receptor 2 (Homo sapiens) (UniProt P20594); test: Natriuretic polypeptide receptor (hNpr2) antagonism - Pilot subtype selectivity assay (AID 1347050; calls by dose curve)
# How it was run: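 cGMP-sensor HEK293/hNpr2 cells; 2% GloSensor reagent 2 h RT; compounds 30 min; baseline luminescence read; 1 nM hNppC agonist 20 min RT; final luminescence read by CCD camera. Antagonism = reduced post-agonist signal.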
# [7] = target: N-terminal Xaa-Pro-Lys N-methyltransferase 1 (Homo sapiens) (UniProt Q9BV86); test: qHTS Assay for Inhibitors of N-terminal methyltransferase 1 (NTMT1): LOPAC validation of the NTMT1 SAHH-coupled ThioGlo3 Assay (AID 1347143); also: potency is read from the fitted curve at half-maximal effect; nearly all actives have a fitted effect of over 70% in size
# N-terminal Xaa-Pro-Lys N-methyltransferase 1 (Homo sapiens), sequence (Q9BV86 whole entry, looked up): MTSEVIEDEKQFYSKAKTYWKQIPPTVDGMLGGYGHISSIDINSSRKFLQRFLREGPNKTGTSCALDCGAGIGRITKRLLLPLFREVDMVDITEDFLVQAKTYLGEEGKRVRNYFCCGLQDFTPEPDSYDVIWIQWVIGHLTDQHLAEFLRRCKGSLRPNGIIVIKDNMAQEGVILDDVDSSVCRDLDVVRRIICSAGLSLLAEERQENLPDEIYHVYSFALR
# How it was run: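 Fluorescence read-out (excitation 340nm, emission 450nm) of SAH-derived thiol, measured via SAHH coupling and ThioGlo3, taken immediately and after a 30 min room-temperature reaction, then normalized to the background read. Enzyme: NTMT1 at 125nM; cofactor SAM 100uM in the added reagent.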
# [8] = tested on: Zika virus NS2B-NS3 protease; test: Primary screen GU AMC qHTS for Zika virus inhibitors (AID 1347154); also: nearly all actives have a fitted effect of over 70% in size
# How it was run: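 Unlinked Zika NS2B hydrophilic domain/NS3 protease domain noncovalent complex (25 nM final) in 10 mM Tris-HCl pH 8.0, 0.01% Tween 20, with AMC peptide substrate. Fluorescence (ex 340, em 450 nm) change over 15 min, room temperature; percent inhibition fitted to 4-parameter Hill equation.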
# [9] = target: Lysine-specific demethylase 5B (Homo sapiens) (UniProt Q9UGL1); test: Optimization screen for KDM5B Histone Demethylases FDH coupled qHTS against the LOPAC library (AID 1347166)
# Lysine-specific demethylase 5B (Homo sapiens), sequence (Q9UGL1 whole entry, looked up): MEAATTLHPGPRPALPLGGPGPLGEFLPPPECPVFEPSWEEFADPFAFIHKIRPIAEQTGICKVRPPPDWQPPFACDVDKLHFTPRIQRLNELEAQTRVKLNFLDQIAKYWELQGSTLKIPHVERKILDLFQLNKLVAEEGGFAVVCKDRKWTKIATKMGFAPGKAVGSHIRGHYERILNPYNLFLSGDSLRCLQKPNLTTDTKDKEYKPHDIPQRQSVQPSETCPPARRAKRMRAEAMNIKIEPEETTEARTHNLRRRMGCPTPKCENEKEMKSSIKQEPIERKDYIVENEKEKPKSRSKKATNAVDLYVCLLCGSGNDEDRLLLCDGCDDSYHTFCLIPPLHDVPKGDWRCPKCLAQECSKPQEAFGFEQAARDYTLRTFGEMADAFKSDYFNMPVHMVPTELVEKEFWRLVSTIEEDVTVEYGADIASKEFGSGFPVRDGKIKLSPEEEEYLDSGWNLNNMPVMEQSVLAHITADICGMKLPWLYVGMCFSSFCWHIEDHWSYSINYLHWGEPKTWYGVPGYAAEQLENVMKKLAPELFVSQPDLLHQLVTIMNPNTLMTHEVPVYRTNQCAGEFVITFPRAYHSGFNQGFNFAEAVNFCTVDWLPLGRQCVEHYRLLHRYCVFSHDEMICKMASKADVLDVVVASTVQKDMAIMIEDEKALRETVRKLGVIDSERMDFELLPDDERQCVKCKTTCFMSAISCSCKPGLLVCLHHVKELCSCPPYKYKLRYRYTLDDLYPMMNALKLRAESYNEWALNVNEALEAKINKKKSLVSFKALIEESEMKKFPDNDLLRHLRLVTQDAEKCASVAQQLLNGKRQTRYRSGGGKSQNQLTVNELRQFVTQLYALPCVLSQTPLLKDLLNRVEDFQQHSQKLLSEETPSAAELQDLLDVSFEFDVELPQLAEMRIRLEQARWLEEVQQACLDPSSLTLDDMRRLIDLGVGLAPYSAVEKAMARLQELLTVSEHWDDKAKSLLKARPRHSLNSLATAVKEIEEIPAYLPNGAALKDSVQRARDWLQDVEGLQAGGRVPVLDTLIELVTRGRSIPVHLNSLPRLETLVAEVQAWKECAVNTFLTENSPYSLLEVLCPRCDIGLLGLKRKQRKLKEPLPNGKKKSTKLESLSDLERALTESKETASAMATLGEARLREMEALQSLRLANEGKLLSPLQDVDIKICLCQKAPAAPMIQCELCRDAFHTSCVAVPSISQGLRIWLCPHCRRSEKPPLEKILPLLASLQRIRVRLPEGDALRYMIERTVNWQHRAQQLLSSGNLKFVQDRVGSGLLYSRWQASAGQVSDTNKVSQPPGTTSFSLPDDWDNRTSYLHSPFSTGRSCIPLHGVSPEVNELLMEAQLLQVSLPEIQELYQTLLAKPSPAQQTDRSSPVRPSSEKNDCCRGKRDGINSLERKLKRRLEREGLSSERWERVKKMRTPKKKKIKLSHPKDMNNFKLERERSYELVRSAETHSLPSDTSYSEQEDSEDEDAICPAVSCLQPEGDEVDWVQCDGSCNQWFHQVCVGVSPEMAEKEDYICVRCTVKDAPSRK
# How it was run: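 KDM5BDeltaAP (200nM final) preincubated 10 min with compound, then 12.5uM H3K4Me3, 25uM a-ketoglutarate, ascorbate, Fe(II), NAD+ and FDH added; 50mM HEPES pH 7.5, 0.01% Tween-20. NADH fluorescence (340/450 nm) change over 30 min, room temperature.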
# [10] = qHTS to identify inhibitors of the type 1 interferon - major histocompatibility complex class I in skeletal muscle: primary screen against the NCATS LOPAC collection (AID 1347405);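 also: lytic HiBiT luminescence reporting HLA-B protein level; potency is read from the fitted curve at half-maximal effect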
# How it was run: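 Immortalized human C25cl48 myoblasts with HiBiT knocked into endogenous HLA-B*08:01 were stimulated with 4.0 ng/ml IFN-beta and given compounds in a 7-point, 1:4.3 titration from 46 uM final; after 24 hrs, lytic HiBiT luminescence was read.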
# [11] = qHTS for inhibitors of adenylyl cyclases using a fission yeast platform: a pilot screen against the NCATS LOPAC library (AID 1347410)
# How it was run: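 Inhibition of GNAS-stimulated AC9 activity in S. pombe was inferred from derepression of a PKA-repressed fbp1-GFP reporter, measured as cytometric fluorescence after 18 h at 30C with compounds at up to 57 µM.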
# [12] = Validation qHTS assay for inhibitors of Activation Induced Cytidine Deaminase (AID): UDG Counterscreen signal (AID 1347427)
# How it was run: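 Counterscreen read of UDG activity (2 U/mL, 4/3x) in the FRET deamination format with AID (1 uM, 4/3x), DJC20/DJC23 substrates (250 nM, 4x), 4 h at room temperature. NaOH stop, fluorescence at 560 ex/665 em.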
# [13] = target: Single-stranded DNA cytosine deaminase (Homo sapiens) (UniProt Q9GZX7); test: Validation qHTS assay for inhibitors of Activation Induced Cytidine Deaminase (AID): AID signal (AID 1347429)
# Single-stranded DNA cytosine deaminase (Homo sapiens), sequence (Q9GZX7 whole entry, looked up): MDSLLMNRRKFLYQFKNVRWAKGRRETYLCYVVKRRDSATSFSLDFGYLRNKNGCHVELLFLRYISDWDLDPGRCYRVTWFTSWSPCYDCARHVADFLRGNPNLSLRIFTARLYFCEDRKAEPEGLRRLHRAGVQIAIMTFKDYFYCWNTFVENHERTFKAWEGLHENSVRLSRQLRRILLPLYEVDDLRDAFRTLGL
# How it was run: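 AID and UDG were combined and compounds added at final up to 114 uM, then DJC20/DJC23 FRET substrate was added for 4 hr at room temperature. NaOH was then added for 30 min before fluorescence was read at 540/590 nm.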
# [14] = Counterscreen qHTS for small molecule stabilizers of the endoplasmic reticulum resident proteome: GLuc-NoTag assay (AID 1508627); also: potency is read from the fitted curve at half-maximal effect
# How it was run: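 SH-SY5Y cells stably expressing constitutively secreted GLuc (no SERCaMP tag) were pre-incubated 5 h, treated with compound for 19 h, then 100 nM thapsigargin for 4 h at 37C; medium GLuc read by coelenterazine luminescence.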
# [15] = Confirmatory qHTS for small molecule stabilizers of the endoplasmic reticulum resident proteome: Secreted ER Calcium Modulated Protein (SERCaMP) assay (AID 1508628); also: potency is read from the fitted curve at half-maximal effect; nearly all actives have a fitted effect of over 40% in size
# How it was run: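 We seeded SH-SY5Y-GLuc-SERCaMP cells, added compounds (three concentrations in the primary run, eleven up to 76.6 uM in confirmation), incubated 16 h, depleted ER calcium with thapsigargin, and read luciferase 4 h later.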
# Papain (Carica papaya) = Papain (Carica papaya) (UniProt P00784); test: Primary qHTS assay for inhibitors of the protease papain (AID 1645873);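 also: papain turnover of Z-FR-AMC read as the AMC fluorescence gain over 10 min; series mostly up to about 50 µM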
# Papain (Carica papaya), sequence (P00784 whole entry, looked up): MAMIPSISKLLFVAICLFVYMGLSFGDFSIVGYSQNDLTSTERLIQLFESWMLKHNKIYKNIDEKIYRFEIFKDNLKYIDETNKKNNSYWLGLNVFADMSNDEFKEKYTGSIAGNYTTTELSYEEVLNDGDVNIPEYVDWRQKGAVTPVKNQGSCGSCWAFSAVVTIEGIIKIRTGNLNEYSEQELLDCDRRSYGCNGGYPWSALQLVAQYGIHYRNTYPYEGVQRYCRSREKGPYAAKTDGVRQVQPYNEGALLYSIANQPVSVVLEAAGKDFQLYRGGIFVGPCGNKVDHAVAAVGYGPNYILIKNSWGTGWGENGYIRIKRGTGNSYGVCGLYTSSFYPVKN
# [16] = target: Metallo-beta-lactamase type 2 (Klebsiella pneumoniae) (UniProt C7C422); test: qHTS to identify inhibitors of the New Delhi Metallo-beta-lactamase (NDM): assay validation screen against the NCATS LOPAC Collection (AID 1794843);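 also: nitrocefin turnover by NDM-1 measured as 485 nm absorbance at plateau; series mostly up to about 38 µM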
# Metallo-beta-lactamase type 2 (Klebsiella pneumoniae), sequence (C7C422 whole entry, looked up): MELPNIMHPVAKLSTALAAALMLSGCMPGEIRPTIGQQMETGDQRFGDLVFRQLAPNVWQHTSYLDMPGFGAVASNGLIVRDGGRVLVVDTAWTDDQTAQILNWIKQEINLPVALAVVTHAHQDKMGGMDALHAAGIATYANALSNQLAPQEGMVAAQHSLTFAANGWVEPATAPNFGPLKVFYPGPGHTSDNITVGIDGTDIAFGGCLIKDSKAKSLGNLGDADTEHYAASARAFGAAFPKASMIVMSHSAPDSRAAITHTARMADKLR
# How it was run: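 Enzyme 2 nM final, 50 mM HEPES pH 7.0, 1 uM ZnSO4, 0.01% Tween20; cpds in DMSO, preincub w/ enzyme; + nitrocefin (50 uM stock); A485 at plateau; no-enzyme column as blank.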
# [17] = target: Glutathione peroxidase 1 (Homo sapiens) (UniProt P07203); test: Primary qHTS Assay for Inhibitors of Recombinant Selenoprotein Glutathione Peroxidase 1 (GPX1) (AID 1845191); also: nearly all actives have a fitted effect of over 65% in size
# Glutathione peroxidase 1 (Homo sapiens), sequence (P07203 whole entry, looked up): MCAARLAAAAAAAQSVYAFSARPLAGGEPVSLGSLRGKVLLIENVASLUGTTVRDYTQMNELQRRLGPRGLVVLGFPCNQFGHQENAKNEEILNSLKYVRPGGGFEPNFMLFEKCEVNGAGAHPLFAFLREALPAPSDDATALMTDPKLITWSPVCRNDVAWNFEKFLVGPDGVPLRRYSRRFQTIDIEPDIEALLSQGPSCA
# How it was run: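 Recombinant GPX1 (10 nM final) was preincubated with compound for 30 min at room temperature, then reacted with 1 mM GSH, 0.5 mM CHP, 0.5 mM NADPH and 100 nM glutathione reductase; NADPH fluorescence (340/450 nm) was read at 0 and 15 min.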
# [18] = target: Phospholipid hydroperoxide glutathione peroxidase GPX4 (Homo sapiens) (UniProt P36969); test: Primary qHTS Assay for Inhibitors of Recombinant Selenoprotein Glutathione Peroxidase 4 (GPX4) (AID 1845192); conditions: outcome: dose series up to 50 µM unless noted; also: nearly all actives have a fitted effect of over 65% in size
# How it was run: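 GR-coupled readout: 100 nM GR, 1 mM GSH, 0.5 mM NADPH; NADPH fluorescence (ex 340/em 450 nm) read at t=0 and after 15 min RT. GPX4 200 nM, preincubated 30 min with compound; substrate 0.5 mM CHP.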
# [19] = qHTS assay to identify inhibitors of the type 1 interferon - major histocompatibility complex class I in skeletal muscle: Counter screen cell viability and HiBit confirmation (AID 1347412); conditions: iHSKM muscle cells + IFN-b, HiBiT or CellTiter-Glo, 24 h; HiBiT; also: potency is read from the fitted curve at half-maximal effect; nearly all actives have a fitted effect of over 60% in size
# How it was run: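 Human myoblast knock-in line, 4.0 ng/ml IFN-beta stimulation, 24 h compound treatment. Endpoints: HiBiT lytic luminescence (HLA-B level) and CellTiter Glo (ATP). Dosing 12 concentrations, 3-fold steps, 46 uM highest final.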
structure (smiles),measurement,setting,value
O=Nc1c(-c2c(O)[nH]c3ccccc23)[nH]c2ccccc12,outcome,[1],inactive
same,outcome,[2],inactive
same,outcome,[3],inactive
same,max response,[4],1.55%
same,Potency,[5],inactive
same,Potency,[6],inactive
same,Potency,[7],20 µM (active)
same,Potency,[8],inactive
same,outcome,[9],inactive
same,Potency,[10],11.2 µM (active)
same,outcome,[11],inactive
same,outcome,[12],inactive
same,Potency,[13],inactive
same,Potency,[14],15.8 µM (active)
same,Potency,[15],28.2 µM (active) and 4.47 µM (active)
same,Potency,Papain (Carica papaya),inactive
same,Potency,[16],inactive
same,Potency,[17],inactive
same,Potency,[18],inactive
same,Potency,[19],14 µM (active)
